# In PubChem BioAssay (NCATS):
# Results filed as inconclusive are left out. The source made the active and inactive calls. Calls follow the shape of the dose curve; as a rule, active = well fitted inhibition curve with a large enough effect in the signal ratio, with a control signal flat (not every such curve was filed as active); inconclusive = small, poorly fitted or top-dose-only effect, or effect the other way, or a change in a side signal; inactive = no such curve, though single readings can be large or run the other way; the % refers to the signal ratio.
# Target: Peroxisome proliferator-activated receptor delta (Homo sapiens) (UniProt Q03181)
# Sequence (Q03181 whole entry, looked up): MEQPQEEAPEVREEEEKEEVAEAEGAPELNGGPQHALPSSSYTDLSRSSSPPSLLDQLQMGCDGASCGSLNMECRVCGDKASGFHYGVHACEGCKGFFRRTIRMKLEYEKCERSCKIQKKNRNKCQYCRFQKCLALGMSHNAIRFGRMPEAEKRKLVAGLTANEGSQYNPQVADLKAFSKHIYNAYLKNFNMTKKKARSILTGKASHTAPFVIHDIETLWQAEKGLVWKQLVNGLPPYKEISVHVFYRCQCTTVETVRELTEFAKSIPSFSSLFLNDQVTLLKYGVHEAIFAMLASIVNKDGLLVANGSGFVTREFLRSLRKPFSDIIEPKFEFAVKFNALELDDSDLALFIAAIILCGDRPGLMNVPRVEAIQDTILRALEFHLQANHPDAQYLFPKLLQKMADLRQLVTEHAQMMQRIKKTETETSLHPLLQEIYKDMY
# Test: qHTS assay for small molecule antagonists of peroxisome proliferator-activated receptor delta signaling (AID 588535)
# Settings: HEK293T PPARd-UAS-bla, beta-lactamase FRET ratio, 18 h; series mostly up to 76.7 µM
# Description: NIH Chemical Genomics Center [NCGC] U.S. Environmental Protection Agency [EPA] National Institutes of Environmental Health Sciences [NIEHS] National Toxicology Program [NTP] NCGC Assay Overview The Peroxisome proliferator-activated receptors (PPARs) are lipid-activated transcription factors of the nuclear receptor superfamily with three distinct subtypes namely PPAR alpha, PPAR delta (also called PPAR beta) and PPAR gamma. All these subtypes heterodimerizes with Retinoid X receptor (RXR) and have different physiological functions. […] This role of PPAR delta implicates the potential use of its ligands in the treatment of metabolic disorders.
# NCGC Assay Protocol Summary Using a beta-lactamase reporter-gene under control Peroxisome Proliferator-Activated Receptor delta (PPAR-delta) response element, a cell-based assay [GeneBLAzer (PPAR-delta-UAS-bla assay developed by Invitrogen] was used to measure PPAR-delta ligands signaling. GeneBLAzer PPAR-delta-UAS-bla HEK293T cells were used with assay medium containing 2% charcoal/dextran FBS. The assay was performed in clear bottom black Greiner 1536-well plates. Library compounds were measured for their ability to inhibit the reporter gene activity. Compounds were screened in a titration series in 1536-well format. The fluorescence intensity (405 nm excitation, 460/530 nm emission) was measured using an EnVision plate reader. […] Concentration-response titration points for each compound were fitted to the Hill equation yielding concentrations of half-maximal inhibition (IC50) and maximal response (efficacy) values. qHTS protocol for PPAR-delta beta-lactamase assay in antagonist mode [Step] [Parameter] [Value] [Description] 1. Reagent; 5 uL; 4000 cells/well 2. Incubation; 37 C for 5 hrs 3. Compounds; 23 nL; 0.59 nM to 92 uM 4. […] Incubation; 37 C for 18 hrs 7. Detection reagent; 1 uL of CCF4-dye 8. Incubation; RT for 2 hrs 9. Detection; Fluorescence; Envision plate reader
row,Compound,outcome
1,OCC(CO)(CBr)CBr,inactive
2,C=CC(=O)OCCCCCCOC(=O)C=C,inactive
3,C1CCCNCC1,inactive
4,O=C(Cl)c1ccc([N+](=O)[O-])cc1,inactive
5,O=C(OCc1ccccc1)c1ccccc1O,inactive
6,O=[N+]([O-])c1cc(N(CCO)CCO)ccc1NCCO,inactive
7,O=[N+]([O-])c1cccc(I)c1,inactive
8,Cc1ccc2ccc3cccc4ccc1c2c34,inactive
9,Cc1ccc(S(N)(=O)=O)cc1,inactive
10,CCCCCCc1ccc(-c2ccc(C#N)cc2)cc1,inactive
11,Cc1cc(-c2ccc(N=Nc3cc(S(=O)(=O)O)c4ccccc4c3N)c(C)c2)ccc1N=Nc1cc(S(=O)(=O)O)c2ccccc2c1N,inactive
12,c1cc2c3c(c1)ccc1cccc(c13)C2,inactive
13,COc1ccc([N+](=O)[O-])cc1N,inactive
14,CCCCCCCC/C=C\CCCCCCCC(=O)N(CCO)CCO,inactive
15,O=[N+]([O-])c1cc(Cl)c(Cl)c(Cl)c1Cl,inactive
16,O=C1OC(=O)c2ccccc21,inactive
17,CC(C)S,inactive
18,N[C@@H](Cc1ccccc1)C(=O)O,inactive
19,C/C=C/C=C/C=O,inactive
20,NC(=O)c1ccc([N+](=O)[O-])cc1,inactive

row,Compound,outcome
1,C=C(C#N)C(=O)OCC,inactive
2,C/C(Cl)=C/CCl,inactive
3,O=C(O)c1ccc([N+](=O)[O-])cc1,inactive
4,S=C(NC1CCCCC1)NC1CCCCC1,inactive
5,Nc1ccc(N)c(Cl)c1,inactive
6,Nc1ccccc1O,inactive
7,c1ccc2c(c1)ccc1ccccc12,inactive
8,Brc1cc(Oc2cc(Br)c(Br)c(Br)c2Br)c(Br)c(Br)c1Br,inactive
9,CCNC(=S)NCC,inactive
10,c1c[nH]cn1,inactive
11,CC(=O)OC1CC(C)OC(C)O1 (stereo not given),inactive
12,NC(=O)Nc1nc2ccccc2[nH]1,inactive
13,CN(C)c1ccc(Cc2ccc(N(C)C)cc2)cc1,inactive
14,C=CC(C)(O)CCCC(C)CCCC(C)CCCC(C)C (stereo not given),inactive
15,OCC(CBr)(CBr)CBr,inactive
16,COc1ccc(C)cc1N,inactive
17,CCCCNCC,inactive
18,Cc1c(N)cccc1Cl,inactive
19,c1ccc(SCCSc2ccccc2)cc1,inactive
20,Nc1cc([N+](=O)[O-])ccc1O,inactive
